# IDE exosite inh: insulin-degrading enzyme (human) exo-site inhibition; P14735; purified IDE, FL-6b probe fluorescence polarization; stronger effect = lower value; z-score at 20 µM; 17,000 compounds, 6.3% hits; AID 1259349;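 active = z-score of -3 or lower, meaning strong loss of probe binding signal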;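 note: His-tagged human IDE residues 42-1019 made in E. coli with 30 nM FL-6b probe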
# Starred values were filed as active, the others as inactive. The sample as a whole holds a higher share of hits than the screen did.
SMILES,IDE exosite inh
O=C(Cc1ccccn1)N1CCCCN2[C@H](CO)[C@H](c3ccc(Br)cc3)[C@H]2C1,-0.147
OC[C@@H]1Nc2ccc(C#Cc3cccnc3)cc2[C@H]2NCC[C@@H]12,-0.33
COc1ccc(C#Cc2ccc([C@@H]3[C@H]4CN(C(=O)Cc5ccncc5)CCCCN4[C@H]3CO)cc2)cc1,-0.354
C/C=C/c1ccc([C@H]2[C@H]3CN(C(=O)Cc4ccncc4)CCCCN3[C@H]2CO)cc1,-0.735
O=C(Cc1ccccn1)N1CCCCN2[C@H](CO)[C@@H](c3ccc(C#Cc4ccccc4)cc3)[C@@H]2C1,-4.94*
OC[C@H]1Nc2ccc(C#Cc3cccnc3)cc2[C@H]2NCC[C@H]21,2.8
O=C(Cc1ccccn1)N1CCCCN2[C@H](CO)[C@H](c3ccc(C#Cc4ccccc4)cc3)[C@H]2C1,-9.51*
Cc1ccccc1-c1ccc([C@H]2[C@@H](CO)N3CCCCN(C(=O)Cc4ccccn4)C[C@H]23)cc1,-14.4*
O=C(Cc1ccccn1)N1CCCCN2[C@H](CO)[C@H](c3ccc(C#Cc4ccccc4)cc3)[C@@H]2C1,-5.23*
CC(C)CC#Cc1ccc([C@@H]2[C@@H](CO)N3CCCCN(C(=O)Cc4ccccn4)C[C@@H]23)cc1,5.11
O=C([C@H]1N[C@H]2c3cccc(=O)n3C[C@H]2[C@@H]1CO)N1CCCCC1,0.868
O=C(Cc1ccccn1)N1CCCCN2[C@H](C1)[C@@H](c1ccc(Br)cc1)[C@@H]2CO,-0.0666
O=C(O)[C@H]1[C@H](CO)[C@H]2Cn3c(ccc(-c4cccnc4)c3=O)[C@@H]1N2C(=O)Nc1cc(F)ccc1F,1.01
COc1ccc(C#Cc2ccc([C@H]3[C@H]4CN(C(=O)Cc5cccnc5)CCCCN4[C@H]3CO)cc2)cc1,-3.98*
O=C(Cc1cccnc1)N1CCCCN2[C@H](C1)[C@H](c1ccc(C#CC3CCCC3)cc1)[C@@H]2CO,3.48
COc1ccc(C#Cc2ccc([C@H]3[C@@H](CO)N4CCCCN(C(=O)Cc5ccncc5)C[C@H]34)cc2)cc1,0.967
CC=Cc1ccc2n(c1=O)C[C@@H]1[C@@H](CO)[C@H](C(=O)OC)[C@H]2N1S(=O)(=O)c1ccccc1C (mixture of isomers),-0.0537
O=C(Cc1cccnc1)N1CCCCN2[C@@H](CO)[C@@H](c3ccc(C#CC4CCCC4)cc3)[C@@H]2C1,0.498
C/C=C/c1ccc([C@H]2[C@H]3CN(C(=O)Cc4cccnc4)CCCCN3[C@H]2CO)cc1,1.22
O=C1CNC[C@@H]2[C@H](c3ccc(Br)cc3)[C@@H](CO)N12,0.695
CCCC#Cc1ccc([C@@H]2[C@H](CO)N3CCCCN(C(=O)Cc4ccccn4)C[C@@H]23)cc1,-2.02
C/C=C/c1ccc(C2[C@@H]3CN(C(=O)C4CCOCC4)C[C@H]2N3)cc1 (stereo partly drawn),0.244
Cc1ccccc1-c1ccc([C@@H]2[C@H](CO)N3CCCCN(C(=O)Cc4ccccn4)C[C@@H]23)cc1,-15.5*
O=C(Cc1ccccc1)N1CCCCN2[C@@H](CO)[C@H](c3ccc(C#CC4(O)CCCC4)cc3)[C@@H]2C1,3.36
C/C=C/c1ccc([C@H]2[C@@H](CO)N3CCCCN(C(=O)Cc4cccnc4)C[C@H]23)cc1,-0.572
SMILES,IDE exosite inh
CCCC#Cc1ccc([C@@H]2[C@H]3CN(C(=O)Cc4ccccn4)CCCCN3[C@H]2CO)cc1,-1.7
O=C(Cc1ccncc1)N1CCCCN2[C@H](CO)[C@@H](c3ccc(C#CC4(O)CCCC4)cc3)[C@@H]2C1,0.198
O=C(Cc1ccccn1)N1CCCCN2[C@@H](CO)[C@H](c3ccc(Br)cc3)[C@@H]2C1,-0.367
O=C(Cc1cccnc1)N1CCCCN2[C@@H](CO)[C@@H](c3ccc(/C=C/c4ccccc4)cc3)[C@@H]2C1,-8.32*
CN(C)CC#Cc1ccc([C@@H]2[C@H]3CN(C(=O)Cc4ccccn4)CCCCN3[C@H]2CO)cc1,0.567
C/C=C/c1ccc(C2[C@@H]3CN(C(=O)c4cnccn4)C[C@H]2N3)cc1 (stereo partly drawn),-0.286
O=C(Cc1cccnc1)N1CCCCN2[C@H](C1)[C@@H](c1ccc(/C=C/c3ccccc3)cc1)[C@@H]2CO,-9.17*
O=C(Cc1ccccn1)N1CCCCN2[C@@H](CO)[C@@H](c3ccc(Br)cc3)[C@@H]2C1,3.24
CCCC#Cc1ccc([C@H]2[C@@H](CO)N3CCCCN(C(=O)Cc4ccccn4)C[C@@H]23)cc1,3.97
O=C(Cc1ccccc1)N1CCCCN2[C@H](C1)[C@@H](c1ccc(C#Cc3ccccc3)cc1)[C@@H]2CO,-2.57
COCC#Cc1ccc([C@@H]2[C@@H](CO)N3CCCCN(C(=O)Cc4ccccn4)C[C@@H]23)cc1,-0.263
COc1ccc(C#Cc2ccc([C@H]3[C@@H](CO)N4CCCCN(C(=O)Cc5cccnc5)C[C@H]34)cc2)cc1,-1.32
O=C(Cc1ccccn1)N1CCCCN2[C@@H](CO)[C@H](c3ccc(C#Cc4ccccc4)cc3)[C@@H]2C1,-7.32*

# Screening data as filed in PubChem BioAssay.
